Screening results from PubChem.
uPA surface inh = blocks generation of uPA at the cell surface | 330,000 compounds, 0.31% hits | cell surface uPA generation assay, qHTS | AID 540303 | Potency, µM (series often up to 38.3 µM), actives largely listed as inhibitors; active means well fitted inhibition curve with a large enough effect; inconclusive means small, poorly fitted or top-dose-only effect; inactive means no such curve, though single readings can be large or run the other way; tested in mouse RAW 264.7 cells; further: nearly all actives have a fitted effect of over 55% in size
Nrf2 ARE act = activators of Nrf2 (ARE) signaling | AREc32 ARE-luciferase reporter (MCF7-derived line), luminescence, 24 h | Potency, µM (series often up to 46.1 µM), usual class: activators | 410,000 compounds, 0.31% hits; further: nearly all actives have a fitted effect of over 65% in size
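AREc32_Fluc, 1000 cells/well, OPTI-MEM + 5% FBS, o/n 37 deg C 5% CO2; 23 nL cpd by pin tool, 24 hr; Steady-Glo 30 min RT, luminescence.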
IL2 activator = activates IL-2 in a cell-based reporter assay | IL-2 activation reporter assay, cell-based qHTS; stimulated with anti-CD3/CD4/CD28 beads; in transgenic mouse T cells | activation, % (series mostly up to about 46 µM) | 360,000 compounds, 0.065% hits | AID 652025; in the data active means activation above about 50%; inconclusive means mostly about 30% to 49%
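Readout is EGFP and DsRed signal by fluorescent plate cytometry after 18 h at 37 degrees C. Transgenic mouse T cells (750/well) received compound for 60 min before bead stimulation (anti-CD3, anti-CD4, anti-CD28); memory T cells served as non-tolerant control.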
12-LOX inh = inhibitors of human 12S-lipoxygenase ALOX12; P18054; purified 12hLO, xylenol orange hydroperoxide absorbance; Potency, µM (doses to about 108 µM), usual class: inhibitors; 580,000 compounds, 1.1% hits; AID 1671190
Target sequence (P18054 whole entry, looked up): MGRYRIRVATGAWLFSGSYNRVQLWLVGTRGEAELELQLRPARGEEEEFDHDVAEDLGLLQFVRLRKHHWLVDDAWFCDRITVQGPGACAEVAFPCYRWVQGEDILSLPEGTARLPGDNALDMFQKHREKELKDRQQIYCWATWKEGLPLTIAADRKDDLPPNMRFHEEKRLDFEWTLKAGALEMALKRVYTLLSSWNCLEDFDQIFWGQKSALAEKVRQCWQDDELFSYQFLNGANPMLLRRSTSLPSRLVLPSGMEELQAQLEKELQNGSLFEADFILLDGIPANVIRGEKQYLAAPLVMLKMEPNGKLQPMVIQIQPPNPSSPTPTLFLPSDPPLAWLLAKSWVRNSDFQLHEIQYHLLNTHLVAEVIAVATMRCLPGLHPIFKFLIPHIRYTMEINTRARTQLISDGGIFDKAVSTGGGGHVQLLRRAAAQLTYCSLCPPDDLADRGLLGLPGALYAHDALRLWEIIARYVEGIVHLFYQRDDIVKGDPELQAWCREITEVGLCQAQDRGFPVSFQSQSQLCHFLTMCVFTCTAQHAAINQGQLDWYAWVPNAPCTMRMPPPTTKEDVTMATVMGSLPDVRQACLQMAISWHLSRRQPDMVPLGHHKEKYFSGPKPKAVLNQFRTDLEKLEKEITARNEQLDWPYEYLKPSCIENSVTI
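Purified human 12hLO (150 nM final) in 25 mM Hepes, 0.01% Triton X-100, pH 7.0 was preincubated 15 min at room temperature with compound. Then 40 uM arachidonic acid was added, 30 min. Hydroperoxide was read by Fe-XO absorbance ratio 573/405 nm.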
Integrin act MD = integrin-mediated muscular dystrophy alleviation activation | alpha7betagal myoblasts, beta-gal FDG fluorescence, 48 h | Potency, µM (highest dose often 38.3 µM), most hits filed as activators | 350,000 compounds, 0.064% hits; further: nearly all actives have a fitted effect of over 60% in size
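Alpha7betagal+/- myoblasts (passage 13) were plated 16-24 hr, then exposed to compounds (1:260 dilution of DMSO stock) for 48 hours at 37C. After MPER lysis, β-galactosidase reporter activity was read as FDG fluorescence (ex 480/em 540) after 30 minutes.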
A number is an active result; - = inactive; ? = inconclusive; . = no result given; [ ] = another dose, or the depositor's remark. Hits are enriched below; roughly 1.5% of the tested compounds scored in any of these assays. Unless noted, the call rests on the fitted dose curve; in most records, active means well fitted curve in the direction sought with a large enough effect; inconclusive means small, poorly fitted or top-dose-only effect, or another doubt; inactive means no such curve, though single readings can be large; an effect the other way counts as inactive or inconclusive.

SMILES	uPA surface inh	Nrf2 ARE act	IL2 activator	12-LOX inh	Integrin act MD
Cc1ccc2nc(-c3ccc(C)o3)cc(C(=O)O)c2c1	.	.	.	5.01µM	.
CCC(N)(CC)c1cn(CC2CCCN(S(C)(=O)=O)C2)nn1 (configuration not stated)	.	.	.	20µM	.
Cc1ccc(NC(=O)CSc2nc3cc([N+](=O)[O-])ccc3o2)cc1C	.	.	.	39.8µM	.
NC(=O)C(C(=O)/C=C/c1ccc(Cl)cc1)=C1SCCS1	?	7.94µM	-	-	-
Oc1c(Br)cc(Br)cc1C=NCc1ccc(F)cc1	-	-[9.22 µM]	-	40µM	?
O=C(Nc1cccnc1)C12CC3CC(CC(C3)C1)C2	-	-	-	-	-
COc1ccccc1-c1cc(C(=O)O)c2cccc(C)c2n1	.	.	.	10µM	.
CCN(CCS(=O)(=O)c1ccc(C)cc1)C(=O)c1csc(C(C)=O)c1	.	.	.	-	.
Cc1ccc(NC(=O)CN2C(=O)S/C(=C/c3ccc(-c4cccc(C(=O)O)c4)o3)C2=O)cc1	-	-[9.22 µM]	-	40µM	-
COc1cccc(NC(=O)Nc2nccc(C)n2)c1	2.51µM	-	-	-	-
CCn1c(=O)c2c(n3c(=S)[nH]nc13)-c1ccccc1CC21CCCCC1	-	-[9.22 µM]	-	14.1µM	-
Brc1ccc2c(c1)C(C1=NCCN1)c1ccccc1CS2 (configuration not stated)	0.501µM	-	-	-	-
Cc1cc(C(=O)COC(=O)c2nccnc2N)c(C)n1CC(F)(F)F	.	.	.	-	.
Cc1cc(C)c(C)c(OCCNCc2ccccc2)c1	-	-	-	-	-
OC(CCN1CC2CCC(CC2)C1)(Cc1ccccc1)c1ccco1 (configuration not stated)	-	-	-	2.5µM	-
Cc1ccc(/C=C2/C(=O)ON=C2c2ccccc2)o1	-	-	-	10µM	-
FC(F)(F)c1nc(=S)c2ccccc2[nH]1	-	-	-	28µM	?
Cc1ccn(CCC(=O)O)n1	-	-	-	-	-
CC(=O)n1c2ccccc2c2ccccc21	-	-	-	-	-
O=Cc1ccc(Sc2ccc(Cl)cc2)cc1	.	.	.	-	.
COc1ccc(N/C=C2\CCc3ccccc3C2=O)cc1	1.26µM	-	-	?	-
Oc1ccccc1C=NN=Cc1c(O)ccc2ccccc12	-	?	52	-	-
Cc1ccc(S(=O)(=O)N(CC(=O)Nc2cccnc2)c2cccc(Br)c2)cc1	?	-	-	-	-
Cc1sc(/N=C/c2c[nH]c3ccccc23)c(C#N)c1C	.	.	.	20µM	.
CCCOc1ncnc2c1[nH]c1ccc(OC)cc12	4.5µM	-	-	-	-
SMILES	uPA surface inh	Nrf2 ARE act	IL2 activator	12-LOX inh	Integrin act MD
O=C(COc1ccc(-c2nnc3n2CCCC3)cc1)Nc1ccccc1	.	.	.	-	.
O=C(c1ccccc1)N1CCCC2(CC(c3ccccn3)=NO2)C1 (configuration not stated)	.	.	.	-[6.33 µM]	.
CCCN1C(=O)C(NC(C)=O)c2ccccc21 (configuration not stated)	.	-	-	?	-
Cc1cc2c(=Cc3ccc(N(C)C)cc3)c3ccccc3n2[n+]1C	-	-	-	-	-
CC(=O)n1c(C=Nc2ccc(Cl)cc2)c(O)c2ccccc21	-	?	84	?	-
CN1CCC(OC2CCN(C(=O)c3ccc(C(F)(F)F)cc3)CC2)CC1	.	.	.	-	.
Nc1ccc(C(=O)c2ccc(Cl)cc2)cc1	.	.	.	-	.
O=Cc1c[nH]c2cc(F)ccc12	.	.	.	-	.
NS(=O)(=O)c1ccc(NC(=O)CN2C(=O)CCC2=O)cc1	-	-	-	-	-
Cc1nn2c(c1-c1cccnc1N1CCOCC1)N(Cc1ccc3c(c1)CCO3)CCC2	.	.	.	-	.
N#C/C(=C\C=C\c1ccco1)C(=O)NC1CCCCCC1	.	.	.	12.6µM	.
CCCn1c(NC(=O)c2cccc(C)c2C)nc2ccccc21	-	-	-	.	-
Cc1ccc(C)c(/C=C/c2ccc3cccc(O)c3n2)c1	.	.	.	-	.
